Screening data (PubChem)
In the library only some 19% were active in any assay of this set; here they are far more common.
KB-3-1 cytotox: KB-3-1 parental cell cytotoxicity | KB-3-1 viability, CellTiter-Glo ATP luminescence, 72 h | 400,000 compounds, 1.4% hits | Potency, µM (titrated, usually from 46.1 µM), actives largely listed as cytotoxic; note: nearly all actives have a fitted effect of over 60% in size
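Cells are dispensed, compounds pinned in, plates held at 37 °C for 72 h, then CellTiter-Glo is added and luminescence read after 10 minutes. Cell line: parental KB-3-1 in phenol-red-free DMEM, 10% FBS.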
HT1080 IDH1KD tx: kills HT-1080 cells with IDH1 knockdown. AID 686971. HT-1080 IDH1 knockdown viability, ATP luminescence, 48 h. Potency, µM (highest dose often 46.1 µM), for the others: top-dose activity, negative = toxicity, most hits filed as cytotoxic. 360,000 compounds, 2% hits;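 note: 0% = DMSO wells and -100% = cell-free medium wells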
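Knockdown cells (IDH1KD HT-1080) received compounds 2 h after plating at 750 cells/well and were kept 48 h at 37 °C in 5% FBS RPMI. A CellTiter-Glo luminescence read gave % activity for curve fitting.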
TDP1 cell noCPT: qHTS for Inhibitors of human tyrosyl-DNA phosphodiesterase 1 (TDP1): qHTS in cells in absence of CPT. 420,000 compounds, 15% hits. DT40 Tdp1-/- hTDP1 cells, no CPT, ATP luminescence, 48 h. Potency, µM (top dose mostly 46.2 µM), for the others: top-dose activity change, negative = growth inhibition, most hits filed as inhibitors; note: nearly all actives have a fitted effect of over 55% in size
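Chicken DT40 Tdp1-/- cells complemented with human TDP1, screened without camptothecin (DMSO vehicle only), 400 cells/well. Compounds pin-transferred, cells incubated at 37 °C for at least 48 hr. Growth read as ATP-dependent luminescence (CellTiter-Glo, 30 min at RT).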
KB-V1 cytotox: kills drug-selected multidrug resistant KB-V1 cells. KB-V1 MDR cells viability, CellTiter-Glo, 72 h. 400,000 compounds, 3.4% hits. Potency, µM (titrated, usually from 46.1 µM), actives largely listed as cytotoxic; note: nearly all actives have a fitted effect of over 60% in size
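qHTS viability screen in drug-selected KB-V1 MDR cells: 72 h compound treatment at 37 degrees C, ATP luminescence end point.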
DT40 TDP1 CPT: DT40-hTDP1 cell growth loss with CPT. chicken DT40 Tdp1-/-;hTDP1 cells + 20 nM CPT, ATP luminescence, 48 h. Potency, µM (highest dose often 46.2 µM), without a hit: at the top dose activity change, negative = growth inhibition, usual class: inhibitors. 420,000 compounds, 12% hits. AID 686979; note: nearly all actives have a fitted effect of over 55% in size
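Chicken DT40 Tdp1-/- cells stably complemented with human TDP1 were seeded at 400 cells/well in medium containing 20 nM camptothecin, exposed to pin-transferred compounds, and grown at 37 °C for at least 48 hr. Viability was read as ATP luminescence.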
HT1080NT lethal: kills 2HG-producing HT-1080-NT fibrosarcoma cells. HT-1080-NT fibrosarcoma viability, CellTiter-Glo ATP luminescence, 48 h. Potency, µM (highest dose often 46.1 µM), for the others: top-dose activity, negative = less viability, usual class: cytotoxic. 360,000 compounds, 1.6% hits. AID 686970;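 note: NT is the 2HG producing partner of a matched IDH1 knockdown line; 0% = DMSO-treated cells and -100% = media-only wells without cells; nearly all actives have a fitted effect of over 55% in size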
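Viability by CellTiter-Glo luminescence after 48 h compound exposure at 37C of HT-1080-NT cells (750/well, RPMI, 5% FBS). % activity scaled between DMSO wells and medium-only wells, then curve-fitted and categorized by curve class.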
The depositor's hits bear a star; i = inactive; ? = inconclusive; nt = no result shown; [ ] = remark or other dose. Calls come from the whole dose curve; as a rule, active = well fitted curve in the direction sought with a large enough effect; inconclusive = small, poorly fitted or top-dose-only effect, or another doubt; inactive = no such curve, though single readings can be large; an effect the other way counts as inactive or inconclusive. Unless noted, % is set by controls: 0 for no effect and ±100 for the full control effect; potency is the fitted concentration of half-maximal effect.

SMILES	KB-3-1 cytotox	HT1080 IDH1KD tx	TDP1 cell noCPT	KB-V1 cytotox	DT40 TDP1 CPT	HT1080NT lethal
Cc1ccc(S(=O)c2snnc2C)cc1 (stereo not given)	i	-2%	-10%	i	-5%	10%
Cc1cc(-c2ccccc2N)n[nH]1	i	-21%	-6%	i	-1%	-4%
Cc1cc(Cl)ccc1OCC(=O)N[C@@H](Cc1ccccc1)c1nc2ccccc2[nH]1	?	?	16µM*	?	21µM*	?
O=C(Nc1ccccc1-c1nnc(SCc2ccc(Cl)cc2)o1)c1ccccc1	i	-6%	?	?	?	-2%
Cc1ccccc1NC(=O)CSc1cn[nH]n1	i	4%	3%	i	7%	13%
CC(C)Oc1ccc(N2CC(C(=O)Nc3ccccc3C(=O)NC3CC3)CC2=O)cc1 (stereo not given)	i	-4%	-11%	i	-23%	-2%
Cc1cc(C)cc(N2CC(c3nc(-c4cccc(Cl)c4)no3)CC2=O)c1 (stereo not given)	i	nt	-27%	i	?	nt
OCCN(CCO)c1cc2c3ccccc3ccc2c2ccccc12	i	?	16µM*	i	?	?
COc1ccc(-n2nnnc2SCC(=O)N2CCOCC2)cc1	i	-1%	-19%	i	-19%	-2%
Cc1[nH]c(-c2ccccn2)nc(=S)c1Cl	i	-23%	?	?	10µM*	0%
Cc1cc(C2=NNC(=NC3CC3)SC2)c(C)n1Cc1ccco1	3.3µM*	7.3µM*	8.2µM*	5.2µM*	16µM*	7.3µM*
CCC1CCCCN1C(=O)Cn1c(=O)cc(C(F)(F)F)c2c(C)nn(C)c21 (stereo not given)	i	nt	?	i	?	nt
O=C(Nc1nnc(CC2=CCCCC2)s1)Nc1ccccc1F	i	33µM*	?	i	?	-8%
CN1CCN(c2ccc(NC(=O)c3ccc(-c4ccc(Cl)cc4)o3)cc2)CC1	?	8.2µM*	21µM*	?	16µM*	5.8µM*
COc1ccc2c(c1)cc1c(=O)n(CC(=O)NCc3ccco3)nc(C)n12	i	nt	-5%	i	-2%	nt
COc1ccc(C(CNC(=O)c2cccc(S(=O)(=O)Nc3ccc(F)cc3)c2)N2CCOCC2)cc1 (stereo not given)	i	1%	-21%	i	?	-3%
CC1Cc2cc(/C=C3/SC(=S)NC3=O)ccc2O1 (stereo not given)	i	-22%	18µM*	i	0%	-15%
CC(O)(c1cccc(F)c1)c1nc(-c2ccc3ccccc3c2)cs1 (stereo not given)	i	?	23µM*	i	13µM*	?
COc1ccc2[nH]c(=O)c(C(c3nnnn3C3CCCC3)N3CCN(Cc4ccc5c(c4)OCO5)CC3)cc2c1 (stereo not given)	i	?	?	?	26µM*	-28%
COc1ccc(NC(=O)c2cccc(N3C(=O)C4C5C=CC(C5)C4C3=O)c2)cc1Cl (stereo not given)	i	7%	16µM*	i	23µM*	13%
Cc1nc2ccc([N+](=O)[O-])cc2c(=O)n1Cc1ccc(F)cc1	i	-25%	?	i	?	-2%
O=C(NCC1CC1)C1Cc2c(-c3cccc(F)c3)ccnc2O1 (stereo not given)	i	6%	?	i	-8%	?
CCc1cccc2c(C(=O)COC(=O)[C@@H]3CC(O)CN3S(=O)(=O)c3ccccc3[N+](=O)[O-])c[nH]c12 (stereo not given in full)	i	?	21µM*	?	23µM*	?
Cc1cc(-n2nc3ccc(Cl)cc3n2)c(O)c(C(C)(C)C)c1	nt	nt	4%	nt	0%	nt
O=C1c2ccccc2C(=O)N1CCCc1nc2ccccc2c(=O)n1-c1cccnc1	i	-5%	-41%	i	-9%	-1%
SMILES	KB-3-1 cytotox	HT1080 IDH1KD tx	TDP1 cell noCPT	KB-V1 cytotox	DT40 TDP1 CPT	HT1080NT lethal
Cc1ccc(NC(=O)c2ccc(N(Cc3ccccc3)S(C)(=O)=O)cc2)cc1	?	nt	12µM*	i	?	nt
Cc1c(C(=O)N2CCOCC2)c(S(=O)(=O)Nc2ccc(C(C)C)cc2)c(C)n1C	i	11%	?	i	13µM*	8%
O=c1c2oc3ccccc3c2n(Cc2ccccc2F)c(=O)n1Cc1ccco1	i	nt	-1%	i	-15%	nt
CC1CC[C@@]2(OC1)OC1CC3C4CC[C@H]5CC(O)CC[C@@]5(C)C4CC[C@]3(C)C1C2C (stereo not given in full)	nt	nt	-3%	nt	-10%	nt
COc1ccc(NC(=S)Nc2ccc(S(N)(=O)=O)cc2)c(OC)c1	i	3%	0%	i	18%	3%
Cc1ccc(NC(=O)CCCN2C(=O)COc3ccc(C)cc32)c(C)c1	nt	nt	12µM*	nt	?	nt
CSc1ccc(NC(=O)Nc2ccccc2C(N)=O)cc1	i	-5%	?	i	13µM*	0%
COc1cccc(-c2csc(NC(=O)C3CC3)n2)c1	i	10%	6.5µM*	i	5.2µM*	20%
CCN1CCN(CCCN(Cc2ccco2)C(=S)Nc2ccc(Cl)cc2)CC1	i	-20%	-14%	?	-6%	-24%
O=C(CN1CCN(CC(=O)Nc2ccccc2Cl)CC1)NCC1(N2CCOCC2)CCCCC1	i	2%	?	i	?	4%
CC(C)N(CCNC(=O)C1CCCN(c2ncnc3c2nc2n3CCCCC2)C1)Cc1ccccc1 (stereo not given)	?	-12%	-11%	i	?	-22%
CC(CC(=O)Nc1ccc2c(c1)c(=O)n(C)n2Cc1ccc(Cl)cc1)C(F)(F)F (stereo not given)	i	-14%	9.2µM*	i	?	-11%
COc1cc(/C=C2/CCC/C(=C\c3cc(O)c(OC)c(Cl)c3)C2=O)cc(Cl)c1O	?	21µM*	10µM*	8.2µM*	10µM*	?
CCCCOc1cccc(OCC(=O)Nc2nc3ccccc3[nH]2)c1	i	-9%	?	?	21µM*	-10%
